Results filed as inconclusive are left out. The source made the active and inactive calls. How the source made its calls, unless noted: active means hit-call score of the fitted dose curve at least 0.9, where 1 is the maximum; inconclusive means response in the unintended direction; inactive means score below 0.9.
Key:
[1] = CCTE_Shafer_MEA_acute_AB: CCTE's Alamar Blue Assay for Cytotoxicity in the Neural Acute Assay, Shafer Lab (AID 2284069);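 further: active compounds lower the viability signal compared with DMSO wells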
Summary of the method: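 Read-out: resazurin fluorescence (ex 544, em 590 nm) after CTB reagent at 1:6 dilution in fresh media. Cells: primary rat cortical neuron networks, DIV 13 or 15, chemically exposed on MEA plates; DMSO as negative control/baseline.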

[2] = biological target: Peroxisome proliferator-activated receptor gamma (Homo sapiens) (UniProt P37231); experiment: ATG_PPARg_TRANS: Attagene TRANS-FACTORIAL HepG2 Assay for human Peroxisome Proliferator-activated Receptor-gamma (PPARg) (AID 2283007)
Summary of the method: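 Twenty-four hours after chemical dosing of transiently transfected HepG2 cells, isolated RNA was converted to cDNA, reporter sequences amplified and 6-FAM-labelled, then HpaI-digested and analysed by capillary electrophoresis. Signal increase against DMSO was fitted.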

[3] = biological target: Estrogen receptor beta (Homo sapiens) (UniProt Q92731); experiment: OT_ER_ERbERb_0480: Odyssey Thera (OT) 8-hour HEK293T Protein-Complementation Assay for Estrogen Receptor-beta/-beta Homodimer (AID 2283357);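 further: active means signal gain over DMSO baseline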
Summary of the method: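 Homodimerization of ER-beta LBD measured by protein-fragment complementation in HEK293T; 8 h dosing; fixed, Draq5 counterstain; fluorescence intensity gain over DMSO baseline, positive fitting direction; laser scanning cytometry.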

[4] = biological target: Estrogen receptor beta (Homo sapiens) (UniProt Q92731); experiment: OT_ER_ERbERb_1440: Odyssey Thera (OT) 24-hour HEK293T Protein-Complementation Assay for Estrogen Receptor-beta/-beta Homodimer (AID 2283380);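 further: scored as signal increase over DMSO baseline for both agonists and antagonists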
Summary of the method: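 HEK293T cells stably expressing ER beta LBD (aa 310-547) homodimer fragment-complementation reporter, dosed 24 h. Cells formaldehyde-fixed, Draq5-stained; gain in nuclear (agonist) or nuclear plus cytoplasmic (antagonist) fluorescence versus DMSO read by laser scanning cytometry.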

[5] = biological target: Retinoic acid receptor RXR-alpha (Homo sapiens) (UniProt P19793); experiment: OT_NURR1_NURR1RXRa_0480: Odyssey Thera (OT) 8-hour HEK293T Protein Complementation Assay for Nurr1/retinoid X receptor (RXR) (AID 2283385)
Summary of the method: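 Interaction of bait and prey reconstitutes a functional reporter, whose fluorescence was measured in HEK293T cells dosed with compound for 8 hours. Signal gain relative to DMSO defined the single endpoint.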

[6] = biological target: Retinoic acid receptor RXR-alpha (Homo sapiens) (UniProt P19793); experiment: OT_NURR1_NURR1RXRa_1440: Odyssey Thera (OT) 24-hour HEK293T Protein Complementation Assay for Nurr1/retinoid X receptor (RXR) (AID 2283386)
Summary of the method: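 Steps: fragment-tagged Nurr1 and RXRα expressed in HEK293T; compounds added; after 24 h, complemented reporter quantified by fluorescence intensity; signal increase over DMSO fitted as the single endpoint.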

[7] = biological target: Peroxisome proliferator-activated receptor gamma (Homo sapiens) (UniProt P37231); experiment: OT_PPARg_PPARgSRC1_0480: Odyssey Thera (OT) 8-hour Protein-Complementation Assay for Peroxisome Proliferator-activated Receptor Gamma / SRC-1 Co-activator (AID 2283387);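 further: nuclear to cytoplasmic split Venus YFP fluorescence ratio reporting PPARg SRC-1 interaction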
Summary of the method: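 Read-out: 488 nm N/C fluorescence ratio from complemented Venus YFP fragments, ≥350 cells per image, gain-of-signal fitted against DMSO baseline. Fusions of PPARg/SRC-1 with IFP1/IFP2 expressed transiently in HEK293T; compounds applied 8 h.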

[8] = biological target: Peroxisome proliferator-activated receptor gamma (Homo sapiens) (UniProt P37231); experiment: OT_PPARg_PPARgSRC1_1440: Odyssey Thera (OT) 24-hour Protein-Complementation Assay for Peroxisome Proliferator-activated Receptor Gamma/ SRC-1 Co-activator (AID 2283388);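 further: nuclear to cytoplasmic ratio of reconstituted Venus YFP fluorescence in fixed imaged cells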
Summary of the method: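 Protein-fragment complementation between PPARg and coactivator SRC-1 was measured by fluorescence imaging in transiently transfected HEK293T cells after 24 h treatment. Signal was quantified as N/C ratio in the 488 nm channel, with DMSO as negative control.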

[9] = system: Thyroperoxidase (TPO), gene 54314; experiment: CCTE_Simmons_AUR_rTPO: CCTE's Amplex UltraRed Assay for Thyroperoxidase (TPO) Inhibition, Simmons Lab (AID 2283662);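 on AC50: potency for loss of signal meaning inhibition of peroxidase activity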
Summary of the method: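 Rat thyroid microsomal TPO + 25 uM AUR in 200 mM K phosphate; cpd 5 nM–87.5 uM [final], 8 conc, 0.5% DMSO; 300 uM H2O2 starts rxn; 37C dark 30 min; endpoint FI 544/590 nm; n=3.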

[10] = biological target: Luciferin 4-monooxygenase (Photinus pyralis) (UniProt P08659); experiment: CCTE_Simmons_QuantiLum_inhib_2: CCTE's Firefly Luciferase Inhibition Assay, Simmons Lab (AID 2283767);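 on AC50: potency for inhibitors that lower luciferase luminescence relative to DMSO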
Summary of the method: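 First, 5 ng purified luciferase in phosphate buffer with BSA is dispensed per well. Next, test chemicals (5 nM to 87.5 uM final, 0.5% DMSO) are added and incubated 30 min at 37C in darkness. Finally, luciferin reagent is injected and luminescence read kinetically.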

[11] = biological target: Retinoic acid receptor alpha (Homo sapiens) (UniProt P10276); experiment: ATG_DR5_RAR_CIS: Attagene CIS-FACTORIAL HepG2 Assay for human Retinoic Acid Receptor Alpha (RARE), DR5 submotif (AID 2282934; active means hit-call score of the fitted dose curve at least 0.9, where 1 is the maximum; inactive means score below 0.9); settings: HepG2 Attagene cis-factorial RARE DR5 reporter, mRNA; actives raise or lower the signal
Summary of the method: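 Read-out: DR5-driven reporter transcript measured by RT-PCR, 6-FAM primer extension, HpaI digest and capillary electrophoresis. Human HepG2 liver cells carry transiently transfected cis-element reporter constructs; dosing lasts 24 h. Gain or loss of signal fitted against DMSO baseline.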

[12] = biological target: Glucocorticoid receptor (Homo sapiens) (UniProt P04150); experiment: ATG_GR_TRANS: Attagene TRANS-FACTORIAL HepG2 Assay for human Glucocorticoid Receptor (GR) (AID 2282978); settings: HepG2 Attagene TRANS GR reporter, mRNA transcription;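 further: activators score as hits since higher reporter transcript over DMSO is fitted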
Summary of the method: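 After 24 h incubation with test chemical, transfected HepG2 cells were lysed for RNA; reporter cDNA was amplified, FAM-labelled, HpaI-digested and sized on a capillary analyser. Signal gain relative to DMSO was scored.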

[13] = biological target: Nuclear receptor subfamily 4 group A member 2 (Homo sapiens) (UniProt P43354); experiment: ATG_NURR1_TRANS: Attagene TRANS-FACTORIAL HepG2 Assay for human Nuclear Receptor Related Protein 1 (NURR1) (AID 2282985); settings: HepG2 Attagene TRANS reporter, mRNA readout
Summary of the method: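 Endpoint: reporter mRNA increase relative to DMSO. HepG2 cells transfected with reporter units, treated 24 h; RNA processed by RT-PCR, labelling, HpaI digestion and capillary electrophoresis.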

[14] = CCTE_Simmons_CellTiterGLO_HEK293T: Viability Assessment in CCTE's Assays for Thyroperoxidase (TPO) Inhibition, Simmons Lab (AID 2283665);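 on AC50: cells exposed to compound for 24 h before readout; actives reduce ATP signal below DMSO vehicle meaning cytotoxicity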
Summary of the method: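 Cells were seeded overnight, then exposed to an eight-point series up to 87.5 uM final for 24 hours. CellTiter-Glo reagent was added and luminescence read after 20 min, giving ATP-based viability versus DMSO.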

[15] = biological target: Bile acid receptor (Homo sapiens) (UniProt Q96RI1); experiment: ATG_IR1_CIS: Attagene CIS-FACTORIAL HepG2 Assay for human Nuclear Receptor Subfamily 1 Group H Member 4 (NR1H4), IR1 submotif (AID 2282946; active means hit-call score of the fitted dose curve at least 0.9, where 1 is the maximum; inactive means score below 0.9); settings: IR1 reporter transcription, actives raise or lower the signal
Summary of the method: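 Fluorescence of capillary-separated, HpaI-digested RT-PCR reporter products gave IR1-element mRNA induction in HepG2 cells 24 h after dosing. Endogenous transcription factors drove the cis-regulated reporters; activity was fitted bidirectionally against DMSO.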

[16] = biological target: Bile acid receptor (Homo sapiens) (UniProt Q96RI1); experiment: ATG_FXR_TRANS: Attagene TRANS-FACTORIAL HepG2 Assay for Farnesoid X Receptor (FXR) (AID 2282979); settings: HepG2 Attagene TRANS FXR-GAL4 reporter transcription;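 further: hits raise reporter mRNA above DMSO so AC50 marks FXR activation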
Summary of the method: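 Transient transfection of HepG2 with multiplexed GAL4-UAS reporter units; exogenous FXR-GAL4 chimera. Dose 24 h → TriZol RNA → oligo(dT) RT → PCR, 6-FAM primer extension, HpaI cut → CE. Gain vs DMSO.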

[17] = biological target: Bile acid receptor (Homo sapiens) (UniProt Q96RI1); experiment: OT_FXR_FXRSRC1_1440: Odyssey Thera (OT) 24-hour HEK293T Protein-Complementation Assay for Farnesoid X receptor/SRC-1 Co-activator (AID 2283384)
Summary of the method: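 Measures ligand-driven FXR–SRC-1 co-activator recruitment in HEK293T via fragment complementation, fluorescence intensity at 24 h. DMSO served as negative control and baseline for gain-of-signal fitting.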

[18] = ACEA_AR_agonist_AUC_viability: ACEA Biosciences xCELLigence Real-Time Cell Analysis on Androgen Receptor Agonism for Viability (AID 2283775)
Summary of the method: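 22Rv1 cells; impedance growth kinetics; 8-pt 1:4 dilutions from 100 uM top final, ≤0.5% DMSO; n = 2; 80 h read; AUC viability, loss-of-signal vs DMSO.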

[19] = ACEA_AR_antagonist_AUC_viability: ACEA Biosciences xCELLigence Real-Time Cell Analysis on Androgen Receptor Antagonism for Viability (AID 2283776);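 further: 22Rv1 human prostate cancer cells growing on impedance electrode plates; area under impedance growth curve at 80 h after dosing as viability; hits lower the growth signal relative to DMSO meaning cytotoxicity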
Summary of the method: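 Real-time electrical impedance tracks 22Rv1 proliferation after continuous compound exposure (top 100 uM final, 1:4 steps, 8 concentrations). The 80 h area-under-curve serves as the cytotoxicity readout relative to DMSO.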

[20] = biological target: human RAR-related Orphan Receptor beta (RORb), RORB (gene 6096) (UniProt Q92753); experiment: ATG_RORb_TRANS: Attagene TRANS-FACTORIAL HepG2 Assay for human RAR-related Orphan Receptor beta (RORb) (AID 2283010)
Summary of the method: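 Transfect HepG2 with multiple GAL4-UAS reporter transcription units; dose chemicals for 24 h; isolate RNA, reverse-transcribe and PCR-amplify reporter sequences; label, digest and resolve fragments by capillary electrophoresis; fit increases relative to DMSO.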

Measured: AC50

Sequence of Peroxisome proliferator-activated receptor gamma (Homo sapiens) (P37231 whole entry, looked up, the tested form may be a part): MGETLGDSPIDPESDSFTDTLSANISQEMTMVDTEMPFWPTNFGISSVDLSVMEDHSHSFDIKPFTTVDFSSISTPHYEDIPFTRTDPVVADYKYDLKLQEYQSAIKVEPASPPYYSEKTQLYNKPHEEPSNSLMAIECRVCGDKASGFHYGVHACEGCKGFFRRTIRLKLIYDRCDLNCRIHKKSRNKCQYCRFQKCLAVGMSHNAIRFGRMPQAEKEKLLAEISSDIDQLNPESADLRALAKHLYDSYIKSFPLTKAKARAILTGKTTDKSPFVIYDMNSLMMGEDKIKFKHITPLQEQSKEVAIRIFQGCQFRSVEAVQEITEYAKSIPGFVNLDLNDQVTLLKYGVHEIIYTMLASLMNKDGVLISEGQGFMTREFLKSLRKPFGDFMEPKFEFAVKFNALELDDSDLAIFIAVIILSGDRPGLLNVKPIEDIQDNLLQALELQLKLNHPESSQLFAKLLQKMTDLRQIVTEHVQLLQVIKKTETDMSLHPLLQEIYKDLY
Sequence of Glucocorticoid receptor (Homo sapiens) (P04150 whole entry, looked up): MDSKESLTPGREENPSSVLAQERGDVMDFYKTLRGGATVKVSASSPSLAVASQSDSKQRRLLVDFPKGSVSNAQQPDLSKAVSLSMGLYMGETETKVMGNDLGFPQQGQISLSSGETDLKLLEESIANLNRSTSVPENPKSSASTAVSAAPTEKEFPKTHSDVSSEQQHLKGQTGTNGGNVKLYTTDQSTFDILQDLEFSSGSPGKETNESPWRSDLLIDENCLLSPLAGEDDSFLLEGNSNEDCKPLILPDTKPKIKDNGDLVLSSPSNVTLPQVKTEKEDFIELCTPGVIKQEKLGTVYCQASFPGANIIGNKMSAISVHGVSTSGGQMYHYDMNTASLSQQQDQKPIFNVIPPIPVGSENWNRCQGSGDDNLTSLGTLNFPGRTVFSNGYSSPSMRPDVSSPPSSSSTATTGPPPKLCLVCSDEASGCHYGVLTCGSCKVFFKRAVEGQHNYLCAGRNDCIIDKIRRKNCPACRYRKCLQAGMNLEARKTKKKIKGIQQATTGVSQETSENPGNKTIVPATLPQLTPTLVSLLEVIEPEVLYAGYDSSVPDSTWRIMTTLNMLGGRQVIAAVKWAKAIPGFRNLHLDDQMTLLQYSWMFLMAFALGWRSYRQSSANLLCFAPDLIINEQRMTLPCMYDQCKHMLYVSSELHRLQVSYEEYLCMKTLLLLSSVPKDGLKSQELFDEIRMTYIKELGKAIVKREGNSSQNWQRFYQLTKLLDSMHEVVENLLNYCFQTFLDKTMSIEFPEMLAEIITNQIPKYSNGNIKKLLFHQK
Sequence of Luciferin 4-monooxygenase (Photinus pyralis) (P08659 whole entry, looked up): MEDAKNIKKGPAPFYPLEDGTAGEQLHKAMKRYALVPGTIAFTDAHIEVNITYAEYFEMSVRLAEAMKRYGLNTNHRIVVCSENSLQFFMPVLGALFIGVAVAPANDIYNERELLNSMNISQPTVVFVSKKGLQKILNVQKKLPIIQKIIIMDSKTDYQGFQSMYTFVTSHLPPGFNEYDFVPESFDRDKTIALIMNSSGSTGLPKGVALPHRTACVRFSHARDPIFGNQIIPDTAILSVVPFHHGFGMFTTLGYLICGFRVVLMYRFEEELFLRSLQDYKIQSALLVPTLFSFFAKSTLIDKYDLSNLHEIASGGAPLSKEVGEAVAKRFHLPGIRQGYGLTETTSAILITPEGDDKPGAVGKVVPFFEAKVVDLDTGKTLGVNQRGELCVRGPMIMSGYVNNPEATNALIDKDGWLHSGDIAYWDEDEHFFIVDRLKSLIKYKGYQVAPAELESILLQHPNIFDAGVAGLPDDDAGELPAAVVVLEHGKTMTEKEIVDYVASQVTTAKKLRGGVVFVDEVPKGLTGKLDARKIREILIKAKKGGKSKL
Sequence of human RAR-related Orphan Receptor beta (RORb), RORB (gene 6096) (Q92753 whole entry, looked up, the tested form may be a part): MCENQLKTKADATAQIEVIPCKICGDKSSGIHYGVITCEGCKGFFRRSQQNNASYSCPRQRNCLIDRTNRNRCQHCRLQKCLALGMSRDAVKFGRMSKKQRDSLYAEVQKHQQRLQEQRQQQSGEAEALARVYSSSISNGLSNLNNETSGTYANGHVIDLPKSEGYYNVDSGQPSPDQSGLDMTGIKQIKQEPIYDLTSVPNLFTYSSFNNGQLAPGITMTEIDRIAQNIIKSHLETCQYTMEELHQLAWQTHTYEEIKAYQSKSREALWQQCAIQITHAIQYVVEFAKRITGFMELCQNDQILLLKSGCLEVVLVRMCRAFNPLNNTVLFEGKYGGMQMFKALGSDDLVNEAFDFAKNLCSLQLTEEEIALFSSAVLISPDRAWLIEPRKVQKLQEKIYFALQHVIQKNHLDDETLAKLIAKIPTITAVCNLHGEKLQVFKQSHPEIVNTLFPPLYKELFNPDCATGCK
Sequence of Estrogen receptor beta (Homo sapiens) (Q92731 whole entry, looked up, the tested form may be a part): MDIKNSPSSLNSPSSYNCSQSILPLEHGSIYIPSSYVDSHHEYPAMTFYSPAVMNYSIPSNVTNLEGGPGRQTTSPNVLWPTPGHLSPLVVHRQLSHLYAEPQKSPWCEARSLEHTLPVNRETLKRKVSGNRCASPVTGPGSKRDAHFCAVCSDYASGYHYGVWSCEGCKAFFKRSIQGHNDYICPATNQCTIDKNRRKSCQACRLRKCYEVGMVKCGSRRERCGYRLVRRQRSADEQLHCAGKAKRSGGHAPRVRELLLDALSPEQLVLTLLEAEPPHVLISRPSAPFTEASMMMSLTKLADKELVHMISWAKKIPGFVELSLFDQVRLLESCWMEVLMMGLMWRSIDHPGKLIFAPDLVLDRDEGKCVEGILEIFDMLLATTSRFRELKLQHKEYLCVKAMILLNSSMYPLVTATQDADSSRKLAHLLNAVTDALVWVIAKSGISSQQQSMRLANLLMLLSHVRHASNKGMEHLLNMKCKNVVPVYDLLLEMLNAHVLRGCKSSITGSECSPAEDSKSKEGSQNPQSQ
Sequence of Retinoic acid receptor alpha (Homo sapiens) (P10276 whole entry, looked up): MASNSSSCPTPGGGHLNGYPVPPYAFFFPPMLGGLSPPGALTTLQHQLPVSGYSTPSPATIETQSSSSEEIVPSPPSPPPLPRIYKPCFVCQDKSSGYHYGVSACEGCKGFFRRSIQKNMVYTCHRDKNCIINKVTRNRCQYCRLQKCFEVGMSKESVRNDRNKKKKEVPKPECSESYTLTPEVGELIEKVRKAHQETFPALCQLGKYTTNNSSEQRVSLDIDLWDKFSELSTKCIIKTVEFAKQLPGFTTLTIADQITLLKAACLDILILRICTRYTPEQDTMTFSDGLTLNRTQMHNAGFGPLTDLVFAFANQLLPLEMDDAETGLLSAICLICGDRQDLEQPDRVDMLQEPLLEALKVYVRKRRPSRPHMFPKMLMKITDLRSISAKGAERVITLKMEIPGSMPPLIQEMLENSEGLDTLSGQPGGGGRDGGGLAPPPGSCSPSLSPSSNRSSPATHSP
Sequence of Retinoic acid receptor RXR-alpha (Homo sapiens) (P19793 whole entry, looked up, the tested form may be a part): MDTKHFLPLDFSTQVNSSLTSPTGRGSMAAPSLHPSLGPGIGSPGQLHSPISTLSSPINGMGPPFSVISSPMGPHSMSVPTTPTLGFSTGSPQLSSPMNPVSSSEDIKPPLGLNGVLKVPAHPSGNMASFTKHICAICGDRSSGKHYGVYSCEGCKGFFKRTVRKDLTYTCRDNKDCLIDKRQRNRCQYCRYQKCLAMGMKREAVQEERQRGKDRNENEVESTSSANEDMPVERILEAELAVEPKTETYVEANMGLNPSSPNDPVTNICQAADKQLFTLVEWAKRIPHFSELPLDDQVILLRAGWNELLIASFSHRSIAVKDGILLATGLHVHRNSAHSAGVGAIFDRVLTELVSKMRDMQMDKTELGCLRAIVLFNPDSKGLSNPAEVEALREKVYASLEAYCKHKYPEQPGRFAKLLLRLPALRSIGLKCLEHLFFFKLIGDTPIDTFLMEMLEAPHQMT
Sequence of Nuclear receptor subfamily 4 group A member 2 (Homo sapiens) (P43354 whole entry, looked up): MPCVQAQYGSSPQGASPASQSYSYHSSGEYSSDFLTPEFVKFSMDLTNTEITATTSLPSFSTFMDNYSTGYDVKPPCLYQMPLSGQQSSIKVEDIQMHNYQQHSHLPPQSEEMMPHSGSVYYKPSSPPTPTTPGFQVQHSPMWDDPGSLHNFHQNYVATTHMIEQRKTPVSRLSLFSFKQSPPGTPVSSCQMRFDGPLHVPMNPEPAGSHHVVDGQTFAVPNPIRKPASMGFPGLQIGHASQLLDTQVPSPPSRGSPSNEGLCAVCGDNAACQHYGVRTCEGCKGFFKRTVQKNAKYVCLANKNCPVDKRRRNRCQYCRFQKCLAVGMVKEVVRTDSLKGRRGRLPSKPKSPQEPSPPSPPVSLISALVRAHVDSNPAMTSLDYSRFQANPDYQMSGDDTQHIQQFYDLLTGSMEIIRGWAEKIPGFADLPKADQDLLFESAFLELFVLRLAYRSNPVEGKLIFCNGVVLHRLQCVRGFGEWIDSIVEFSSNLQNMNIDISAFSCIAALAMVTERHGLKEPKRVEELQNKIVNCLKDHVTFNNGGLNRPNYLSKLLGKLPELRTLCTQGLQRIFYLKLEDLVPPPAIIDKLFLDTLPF
Sequence of Bile acid receptor (Homo sapiens) (Q96RI1 whole entry, looked up, the tested form may be a part): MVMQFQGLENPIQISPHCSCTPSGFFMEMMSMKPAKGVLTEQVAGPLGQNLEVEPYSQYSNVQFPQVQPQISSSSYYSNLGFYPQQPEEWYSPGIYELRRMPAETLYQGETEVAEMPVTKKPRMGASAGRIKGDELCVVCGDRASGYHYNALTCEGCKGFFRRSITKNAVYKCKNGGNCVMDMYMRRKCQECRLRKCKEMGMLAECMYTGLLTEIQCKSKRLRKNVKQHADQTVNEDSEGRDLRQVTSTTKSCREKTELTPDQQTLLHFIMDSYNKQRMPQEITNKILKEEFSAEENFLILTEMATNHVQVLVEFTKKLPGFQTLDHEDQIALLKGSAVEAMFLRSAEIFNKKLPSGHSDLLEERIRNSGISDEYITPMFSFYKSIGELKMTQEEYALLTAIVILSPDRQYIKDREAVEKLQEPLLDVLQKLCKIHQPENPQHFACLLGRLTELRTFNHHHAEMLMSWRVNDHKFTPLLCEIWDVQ

CC(C)C1OCCN1CCOC(=O)NCCCCCCNC(=O)OCCN1CCOC1C(C)C (centres undefined)
inactive: [1]

Nc1ccc(S(=O)(=O)Nc2cnc3ccccc3n2)cc1
active: [9] 0.715 µM
inactive: [2] | [3] | [4] | [5] | [6] | [7] | [8] | [10]

O=C(C1CCCCC1)N1CC(=O)N2CCc3ccccc3C2C1 (centres undefined)
inactive: [11] | [12] | [13] | [2]

COc1ccc(C(=O)c2ccccc2O)c(O)c1
inactive: [9] | [10]
active: [14] 81.7 µM

Oc1cccc2ccccc12
active: [3] 39.1 µM | [4] 49.2 µM | [9] 1.62 µM | [10] 29.9 µM
inactive: [15] | [16] | [13] | [17] | [5] | [6] | [14] | [18] | [19]

CO[Si](CCCNCCN)(OC)OC
inactive: [11] | [13] | [20] | [3] | [4] | [7] | [8] | [19]

O=C(O)c1cc(Cl)cc(Cl)c1O
inactive: [13] | [20]
active: [2] 100 µM

CC(=O)OC(C)(C)Cc1ccccc1
inactive: [11] | [15] | [16] | [13] | [20] | [17] | [18] | [19]

COc1ccccc1Oc1c(NS(=O)(=O)c2ccc(C(C)(C)C)cc2)nc(-c2ncccn2)nc1OCCO
inactive: [1]

CC(C)(C)NC(=O)[C@@H]1CN(Cc2cccnc2)CCN1C[C@@H](O)C[C@@H](Cc1ccccc1)C(=O)N[C@H]1c2ccccc2C[C@H]1O
active: [12] 13.4 µM
inactive: [15] | [16]

COc1ccc2ccccc2c1
inactive: [12] | [16]

CCCCC(CC)COC(=O)C=Cc1ccc(OC)cc1 (centres undefined)
inactive: [9] | [14] | [10]

CCCCCCOC(=O)CCCCCCCC(=O)OCCCCCC
inactive: [12]

CCC[Si](OC(C)=O)(OC(C)=O)OC(C)=O
inactive: [1]

C[Si](C)(C)O[Si](C)(C)O[Si](C)(C)C
inactive: [2] | [3] | [4] | [5] | [6] | [7] | [8] | [18] | [19]

CCCC[N+]1(C)CCCC1
inactive: [2] | [20]

CC/C=C\CCO
inactive: [15] | [12] | [20] | [3] | [4] | [17] | [5] | [6] | [19]

Cc1c(C(N)=O)cc([N+](=O)[O-])cc1[N+](=O)[O-]
inactive: [1]

F[B-](F)(F)F
inactive: [20] | [5] | [6] | [7] | [8] | [18] | [19]

CN(C)N=Nc1ccccc1
inactive: [13]

CCCc1c(OCCCCc2nn[nH]n2)ccc(C(C)=O)c1O
active: [2] 5.65 µM
inactive: [15] | [12] | [16]

CNCCC(Oc1ccc(C(F)(F)F)cc1)c1ccccc1 (centres undefined)
inactive: [1]
